Values joined by “and” are separate entries in the source; they are usually repeats but may differ in a detail not shown here. Equal entries are not always repeated. Out of some 350,000 compounds screened, about 31,000 (8.9%) were called active. Another 15% or so got no clear call; they are omitted. Calls come from the whole dose curve; as a rule, active = well fitted inhibition curve with a large enough effect; inconclusive = small, poorly fitted or top-dose-only effect; inactive = no such curve, though single readings can be large or run the other way. Shown is part of a subset that was picked to be rich in actives. A call without a number means that no potency is given here. Some compounds were tested as several samples or in several runs, with calls that do not always agree.
molecular target: Histone-lysine N-methyltransferase EHMT2 (Homo sapiens) (UniProt Q96KQ7); experiment: qHTS Assay for Inhibitors of Histone Lysine Methyltransferase G9a; settings: G9a H3K9 monomethylation, AlphaScreen, 2 h; series mostly up to 59 µM; note: nearly all actives have a fitted effect of over 75% in size
Sequence (Q96KQ7 913-1193 limits assumed): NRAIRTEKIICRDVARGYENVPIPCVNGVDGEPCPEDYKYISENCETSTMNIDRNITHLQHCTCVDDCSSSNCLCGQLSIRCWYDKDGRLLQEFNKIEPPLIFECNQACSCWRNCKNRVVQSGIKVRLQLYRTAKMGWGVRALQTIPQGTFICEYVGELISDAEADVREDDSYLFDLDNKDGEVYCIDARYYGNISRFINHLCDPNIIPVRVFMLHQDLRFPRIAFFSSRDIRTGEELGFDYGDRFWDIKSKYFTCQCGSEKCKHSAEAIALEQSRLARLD
Outline: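 Quantitative HTS format: methyltransferase activity on a biotin-tagged H3K9 peptide is measured by AlphaScreen, using a rabbit anti-monomethyl-H3K9 antibody with streptavidin donor and anti-IgG acceptor beads. Final levels are 20 nM enzyme, 500 nM peptide, 20 uM SAM; 2 h RT.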
Potency is the fitted concentration of half-maximal effect.

Compound	Potency	activity, negative = inhibition
COc1ccc(CCNC(=O)c2ccc(-n3c(C)cc4c3CCCC4)cc2)cc1OC	inactive	–
COc1ccccc1NC(=O)COC(=O)c1ccccc1SCC(=O)N1CCCC1	inactive	–
Cc1ccc(N2CCN(/N=C/c3cccs3)CC2)cc1	–	-34.4% [at 102 µM] (inactive)
O=C(COC(=O)Cc1ccc(F)cc1)Nc1cc(S(=O)(=O)N2CCOCC2)ccc1N1CCCC1	inactive	–
COc1ccc(OCc2ccc(-c3nc(C#N)c(N4CCN(c5ccccc5)CC4)o3)o2)cc1	inactive	–
CCOc1ccc(S(=O)(=O)NCCC(=O)N2CCCCCCC2)cc1	inactive	–
Cc1ccc(C)c(OCCC(=O)OCC(=O)NC(=O)NCc2ccccc2)c1	inactive	–
CCCNc1ncnc2c1c(-c1ccccc1)cn2-c1ccc(OCC)cc1	inactive	–
CCOc1ccc(-n2nc3ccc(NC(=O)c4ccc(OC)c(Cl)c4)cc3n2)cc1	inactive	–
O=C(O)CSCc1nc2ccccc2s1	inactive	–
CCN(CC)c1ccc(C2C(C(N)=O)=C(C)Nc3nc(SCc4ccccc4)nn32)cc1 (stereo not drawn)	inactive	–
Cc1ccc(Nc2nc(-c3ccc(O)cc3O)cs2)nc1	10 µM (active)	–
COc1cc(C(=O)NCC(c2ccco2)N2CCCC2)ccc1OCc1ccccc1 (stereo not drawn)	inactive	–
COC(=O)c1cc(NC(=O)CCS(=O)(=O)c2cc(Br)cc3c2N(C(=O)C2CC2)CC3)cc(C(=O)OC)c1	inactive	–
COc1ccc(N=Cc2c(O)[nH]c3ccccc23)cc1OC	50.1 µM (active)	–
CCOc1ccc(Nc2c(S(=O)(=O)c3ccccc3)cnc3ccccc23)cc1	inactive	–
Cc1nn(C(C)C(=O)NCCC2=CCCCC2)c(=O)c2nn(-c3ccccc3)c(C)c12 (stereo not drawn)	inactive	–
Cc1cccc(C)c1NC(=O)CSc1ccc([N+](=O)[O-])cn1	inactive	–
COCCCNC(=O)c1ccc(NC(=O)c2nsc3ccccc23)cc1	inactive	–
O=C(Nc1ccccc1Cl)N1CCC(CN2CCCCC2)CC1	inactive	–
CC1CCc2sc(C(=O)NCC(c3ccco3)N3CCCCC3)cc2C1 (stereo not drawn)	inactive	–
O=C(Cn1nnc(-c2ccccc2)n1)NC(=O)NC1CCCC1	inactive	–
CCOc1c(OC)cccc1C(=O)NCC1(c2ccccc2)CCCC1	inactive	–
FC(F)(F)c1cc(-c2ccco2)nc(N2CCOCC2)n1	inactive	–
COc1ccc(C(=O)CN2C(=O)NC3(CCc4ccccc43)C2=O)c(OC)c1 (stereo not drawn)	inactive	–

Compound	Potency	activity, negative = inhibition
Cc1cccc(CSc2nc3ccncc3n2CC(=O)N(C)C2CCCCC2)c1	inactive	–
S=c1[nH]nc(-c2cccs2)n1/N=C/c1cccs1	1.26 µM (active)	–
C[C@@H](C(=O)Nc1ccc2ccccc2c1)[C@@H]1C[C@@]1(C)[C@@H](NC(=O)c1cccnc1)c1ccccc1	50.1 µM (active)	–
O=C(NCc1cccc(Cl)c1)C1CCN(c2nnc(N3CCCC3=O)s2)CC1	inactive	–
O=C(NCc1ccccc1Cl)c1cccn1-c1nnc(N2CCCCC2)s1	inactive	–
CCN(CCCNC(=O)c1ccc2c(c1)NC(=O)CN2C)c1cccc(C)c1	7.94 µM (active)	–
O=c1ccc(S(=O)(=O)N2CCCC2)cn1Cc1nc(-c2ccccc2)no1	–	-6.5% [at 2.33 µM] (inactive)
COc1cccc(CNCCSc2nnnn2C)c1OCc1ccccc1Cl	inactive	–
CCNC(=O)N1c2ccccc2Sc2ccccc21	inactive	–
NNc1nnc(NN)c2ccccc12	25.1 µM (active)	–
Cc1ccc(Cl)cc1-n1ncc2c(N3CCC(C(N)=O)CC3)ncnc21	inactive	–
CCC(=O)c1ccc(OCC(O)CN2CC(C)OC(C)C2)cc1 (stereo not drawn)	14.1 µM (active)	–
Cc1cccc(C)c1OCCN1CCOCC1	11.2 µM (active)	–
CC/C(O)=N\S(=O)(=O)c1ccc(N=NN(C)C)cc1	inactive	–
COc1c(Cl)cc(C(=O)N(Cc2ccccc2F)C2CCS(=O)(=O)C2)cc1Cl (stereo not drawn)	inactive	–
COC(=O)c1sc2ncccc2c1OCc1ccc(Cl)cc1Cl	inactive	–
CCN(CC)S(=O)(=O)c1nnc(NC(=O)COc2ccccc2Cl)s1	2.82 µM (active)	–
O=C(O)CS/C(=C\c1ccc(F)cc1)c1nc2ccccc2s1	inactive	–
Cc1ccc(/C=N/NC(=O)c2sccc2OCc2ccc(F)cc2)cc1	inactive	–
O=C(CN1CCC(O)(c2cccc(C(F)(F)F)c2)CC1)NCCc1ccccc1	inactive	–
O=C(Nc1ccccc1F)c1ccc(S(=O)(=O)N2CCCCCC2)cc1	–	62.1% [at 12.7 µM] (inactive)
O=C(Nc1sc2c(c1-c1nc3ccccc3[nH]1)CCCC2)C1CC1	50.1 µM (active)	–
Cc1ccc2c(c1)-c1c(cnn1CC(=O)Nc1ccccc1C#N)CO2	inactive	–
COc1ccc2c(c1)[C@H]1[C@H](CO2)[C@H](c2ccccc2)[C@]2(C)C(=O)Nc3cc(F)c(F)cc3C(=O)N12	–	5.78% [at 2.33 µM] (inactive)
CC1CN(CC(=O)NC(C)c2ccccc2)CC(C)O1 (stereo not drawn)	inactive	–

Compound	Potency	activity, negative = inhibition
Cc1ccc(S(=O)(=O)CCC(=O)OCC(=O)NCCc2ccc(S(N)(=O)=O)cc2)cc1	–	1.87% [at 12.7 µM] (inactive)
Cc1cccc(-n2c(SCC(N)=O)nc3c(oc4ccccc43)c2=O)c1	inactive	–
Cc1cccc(NC(=O)CSc2ncc(-c3ccccc3)[nH]2)c1C	inactive	–
O=C(CC1N=C2c3ccccc3N=C(SCc3ccc(F)cc3)N2C1=O)NCc1cccs1 (stereo not drawn)	inactive	–
Cc1cccc(-c2nc(CS(=O)CC(=O)NC(C)CCc3ccccc3)c(C)o2)c1 (stereo not drawn)	inactive	–
COc1ccc(CNc2nc(-c3ccc(Cl)cc3)nn2S(=O)(=O)c2ccc(C)cc2)cc1	inactive	–
CCCCn1c(N)c(N(CC(C)C)C(=O)c2ccc(Br)o2)c(=O)[nH]c1=O	inactive	–
CN1CCN(/N=C2/C(=O)Nc3ccc([N+](=O)[O-])cc32)CC1	50.1 µM (active)	–
Cc1ccn2c(=O)nc(SCC(=O)NCc3ccc(F)cc3)nc2c1	–	-25% [at 102 µM] (inactive)
Cc1cc(C)c(C(=O)CSc2nc(C)cc(=O)[nH]2)c(C)c1	31.6 µM (active)	–
Cc1cc(C)c(C2C3=C(Nc4c2c(C)nn4-c2ccccn2)c2ccccc2C3=O)c(C)c1 (stereo not drawn)	11.2 µM (active)	–
COc1cccc(CNC(=O)C(NS(=O)(=O)c2ccc3nc(C)sc3c2)C(C)C)c1 (stereo not drawn)	inactive	–
COc1ccc(C(=O)NN2C(=O)C3C(c4ccccc4)C=CC(c4ccccc4)C3C2=O)cc1 (stereo not drawn)	inactive	–
COc1ccc(CCNC(=O)COc2ccc3c(c2)OCO3)cc1	–	13.4% [at 2.33 µM] (inactive)
Cc1ccc(S(=O)(=O)N2CCN(c3ccccc3)CC2)cc1C	inactive	–
Cc1cccc(N2CCN(C(=O)COCc3cc(-c4ccc5c(c4)OCO5)on3)CC2)c1C	inactive	–
CSc1nc(=O)c2c(n1C)NC(=O)CC2c1ccccc1OC(C)C (stereo not drawn)	inactive	–
CCC1Oc2ccc(Cl)cc2N(CC(=O)O)C1=O (stereo not drawn)	–	-29.8% [at 102 µM] (inactive)
CCN1C(=NCCc2cccnc2)N[C@@H](c2ccccc2)C(C(=O)OC)=C1C	44.7 µM (active)	–
COc1ccccc1NC(=O)C1=C(C)Nc2ncnn2C1c1sccc1C (stereo not drawn)	inactive	–
Cc1[nH]c2ccccc2c1/C=C(/C#N)C(=O)NC(C)C	inactive	–
O=C(Nc1cc(C(F)(F)F)ccc1Cl)c1cc2nc(-c3ccc4c(c3)OCO4)cc(C(F)(F)F)n2n1	inactive	–
CCOc1ccc(S(=O)(=O)N2CCN(C(=S)NCC3CCCO3)CC2)cc1 (stereo not drawn)	inactive	–
COc1ccc(NC(=O)CN(C)C(=O)Cc2coc3cc(C)c(C)cc23)cc1	50.1 µM (active)	–
O=C(c1cc(COc2ccc(F)cc2F)on1)N1CCOCC1	inactive	–

Compound	Potency	activity, negative = inhibition
Cc1ccc(-n2ncc3c2CC(C)(C)CC3NC(=O)CCc2cnn(C)c2)cc1 (stereo not drawn)	inactive	–
CCC(C)c1ccc(NC(=S)N2CCCC2)cc1 (stereo not drawn)	–	6.13% [at 102 µM] (inactive)
CCN(CC(=O)Nc1cc(Cl)ccc1C)C(=O)CSCc1ccc(C)cc1	–	-2.36% [at 2.33 µM] (inactive)
Cc1cc(C)cc(NC(=O)CN2C(=O)c3ccccc3C2=O)c1	inactive	–
Cc1ccc2nc(SCC(=O)Nc3cccc4ccccc34)nc(=O)n2c1	–	-26.2% [at 102 µM] (inactive)
CCOc1c(CNCc2ccc(C(=O)O)cc2)cccc1OC	inactive	–
CC(C)CNC(=O)COC(=O)/C=C/c1ccccc1[N+](=O)[O-]	inactive	–
O=C(N/N=C/c1ccc(OCc2ccccc2)cc1)c1ccc(O)cc1	inactive	–
Cc1ccc2c(c1)C1CN(C)CCC1N2S(=O)(=O)c1cccc(F)c1 (stereo not drawn)	inactive	–
COc1ccccc1CCNC(=O)c1cccn1-c1nnc(N2CCCCC2)s1	inactive	–
O=C(CSc1ncn[nH]1)Nc1nsc(-c2ccccc2)n1	inactive	–
COc1ccc(NC(=O)CCNS(=O)(=O)c2ccc3c(c2)CCCC(=O)N3)cc1Cl	inactive	–
C(=N/N1CCN(c2ccccc2)CC1)/c1cccs1	10 µM (active)	–
CC1(C)CC(=O)C=C(c2cccc3c2Oc2ccccc2S3)C1	–	-4.23% [at 0.501 µM] (inactive)
O=C(CNCc1cccs1)Nc1cc(S(=O)(=O)N2CCCC2)ccc1Cl	inactive	–
CC1(C)SC2C(NC(=O)COc3ccccc3)C(=O)N2C1C(=O)O (stereo not drawn)	inactive and 39.8 µM (active)	–
Cc1c(NC(=O)/C=C/C(=O)O)cccc1[N+](=O)[O-]	39.8 µM (active)	–
CC(=O)Nc1cccc(NC(=O)CSc2cn(CC(=O)N3CCCC3)c3ccccc23)c1	inactive	–
Cc1ccccc1-c1nc(SCC(=O)N(C)c2ccccc2)c2c(=O)n(C)c(=O)n(C)c2n1	inactive	–
COC(=O)C1=C(NC(=O)C(C)(C)C)CCS1	1.41 µM (active)	–
C/C(=N\NC(=S)NCc1ccccc1)c1ccc(Cl)cc1	inactive	–
O=C(Nc1ccc2c(c1)nc1n2CCCCC1)c1cc(S(=O)(=O)N2CCOCC2)ccc1Cl	inactive	–
Cc1cccnc1CC(C)NC(=O)c1cc(COc2cncc(Cl)c2)on1 (stereo not drawn)	inactive	–

Reference: PubChem BioAssay AID504332 (National Center for Advancing Translational Sciences (NCATS), 2011)
